Results filed as inconclusive are left out. The source made the active and inactive calls. Calls follow the shape of the dose curve; as a rule, active = well fitted inhibition curve with a large enough effect; inconclusive = small, poorly fitted or top-dose-only effect; inactive = no such curve, though single readings can be large or run the other way.
The compounds below were run against Luciferin 4-monooxygenase (Photinus pyralis) (UniProt P08659) (assay: FLuc inhibitory activity for the follow-up compounds in a biochemical assay with Km concentrations of substrate). Settings: purified FLuc, Km substrates, luminescence; series mostly up to 57.5 µM.
From the text: NCGC Assay Overview: Firefly (Photinus pyralis) luciferase is one of the most commonly used transcriptional reporters. It is considered one of the more dynamically responsive reporters - that is, responsive to changes in reporter transcription - as it requires no post-translational modifications and is enzymatically active directly after protein synthesis (Wood, 1998). With no endogenous expression in mammalian cells and without the requirement of external excitation, it offers very little background signal, thus generally providing excellent signal to background for most assays. Previous profiling work to determine the prevalence of compounds that affect FLuc enzymatic activity (PubChem AID 411) identified that ~3% of the MLSMR library (then at ~72K) inhibited FLuc. […] Of the compounds identified in this profile that inhibited FLuc, 151 compounds were selected for further analysis, in an effort to better understand their mode of inhibiting FLuc. The assay described here confirms the FLuc inhibitory activity of the 151 compounds.
NCGC Assay Protocol Summary: Reagents: 50mM Tris acetate, pH 7.5; 10mM Mg acetate; 10uM D-luciferin (Sigma #L9504); 10uM ATP; 0.01% Tween-20; 0.05% BSA; 10nM P. pyralis luciferase (Sigma #L9506) Control compounds used were two known firefly luciferase inhibitors (3-(5-(3-chlorophenyl)-1,2,4-oxadiazol-3-yl)benzoic acid and 5-(2-fluorophenyl)-3-phenyl-1,2,4-oxadiazole), and DMSO. Three microliters containing firefly luciferase substrates in buffer (final concentrations: 50mM Tris acetate, pH 7.5, 10mM Mg acetate, 0.01% Tween-20, 0.05% BSA, 10uM D-luciferin, and 10uM ATP) are dispensed into each well of a Greiner white, solid-bottom 1536-well format plate using a flying reagent dispenser (FRD). These assay plates were then treated with 23nL of compound or DMSO using a Kalypsys pin tool, which allows for delivery of a 12-point intraplate titration of each compound to the assay plate (quantitative HTS), with a final compound concentrations ranging from approximately ~60uM to 0.3nM. One microliter of firefly luciferase in 500mM Tris-acetate buffer was then delivered by FRD to each well for a final enzyme concentration of 10nM. Luciferase activity was then measured using a ViewLux CCD imager (PerkinElmer), with an average exposure time of 2-30 seconds (2X binning, medium/high gain).

Luciferin 4-monooxygenase (Photinus pyralis), sequence (P08659 whole entry, looked up): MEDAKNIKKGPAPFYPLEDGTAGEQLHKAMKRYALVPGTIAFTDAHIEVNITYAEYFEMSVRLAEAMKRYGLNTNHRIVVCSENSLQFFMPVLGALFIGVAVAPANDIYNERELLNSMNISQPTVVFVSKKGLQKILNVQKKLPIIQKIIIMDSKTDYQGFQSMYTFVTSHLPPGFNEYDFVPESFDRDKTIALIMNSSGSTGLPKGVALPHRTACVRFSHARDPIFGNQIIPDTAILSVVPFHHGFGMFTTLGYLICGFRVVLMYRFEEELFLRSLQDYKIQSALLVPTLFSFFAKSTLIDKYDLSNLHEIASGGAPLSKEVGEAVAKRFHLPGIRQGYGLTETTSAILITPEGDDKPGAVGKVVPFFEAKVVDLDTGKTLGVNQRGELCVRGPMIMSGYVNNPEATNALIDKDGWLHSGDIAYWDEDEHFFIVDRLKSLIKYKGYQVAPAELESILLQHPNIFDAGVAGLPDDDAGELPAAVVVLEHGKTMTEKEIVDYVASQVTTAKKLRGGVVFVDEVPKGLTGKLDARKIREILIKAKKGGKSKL

How did the Potency turn out when O=C(COC(=O)c1ccccc1[N+](=O)[O-])c1ccc2c(c1)OCO2 was run?
Its Potency is 0.0058 µM (active).

How did the Potency turn out when Cc1ccc(C(=O)Nc2cccc(C(=O)O)c2)cc1 was run?
The Potency was 0.0326 µM (active).

For Cc1ccc(C(=O)Nc2ccccc2C(=O)O)cc1S(=O)(=O)N1CCCCCC1, which Potency is on record?
Its Potency is 1.83 µM (active).

COc1ccc2nc(NC(=O)c3nc(S(=O)(=O)Cc4ccc(C)cc4)ncc3Cl)sc2c1 was tested. Which Potency did it give?
The Potency was “inactive”.

With Cc1c(NC(=O)C(C)(C)C)cccc1-c1nc2ccccc2s1 as the compound, how does the Potency read?
Its Potency is 3.26 µM (active).

How did the Potency turn out when O=C(Nc1ccccc1C(=O)O)c1cccc(NC(=O)c2ccco2)c1 was run?
The Potency was 18.3 µM (active).

How did the Potency turn out when COc1ccc(C(=O)Nc2ccccc2C(=O)Nc2ccc(C(=O)O)cc2)cc1 was run?
Its Potency is 1.63 µM (active).

How did the Potency turn out when O=C(O)c1cccc(NC(=O)c2cccc(NC(=O)C3CCCO3)c2)c1 (stereo not given) was run?
The Potency was 0.919 µM (active).

O=C(Nc1ccccc1C(=O)O)c1cccc(NC(=O)c2ccc(Br)o2)c1 was tested. Which Potency did it give?
The Potency was 23.1 µM (active).

For COc1ccc(NS(=O)(=O)c2cccc(C(=O)Nc3ccccc3C(=O)O)c2)cc1, which Potency is on record?
Its Potency is “inactive”.

For COc1ccc2nc(NC(=O)CCc3ccc(OC)c(OC)c3)sc2c1, which Potency is on record?
Its Potency is “inactive”.

For O=C(Nc1ccccc1C(=O)O)c1ccc(NC(=O)C2CCCO2)cc1 (stereo not given), which Potency is on record?
The Potency was 16.3 µM (active).

With CC(C)(C)NC(=O)c1ccccc1-c1nc2ccccc2s1 as the compound, how does the Potency read?
The Potency was “inactive”.

For CN(C)S(=O)(=O)c1ccc(C(=O)Nc2ccccc2C(=O)O)cc1, which Potency is on record?
Its Potency is 13 µM (active).

O=C(O)c1ccc(NC(=O)c2ccccc2NC(=O)c2cccc(Br)c2)cc1 was tested. Which Potency did it give?
The Potency was 14.6 µM (active).

For COc1ccc2nc(NC(=O)Cc3cccs3)sc2c1, which Potency is on record?
The Potency was 7.3 µM (active).

Which Potency does the source give for CC(=O)Nc1cccc(C(=O)Nc2ccccc2C(=O)O)c1 here?
Its Potency is 32.6 µM (active).

How did the Potency turn out when CC(C)c1ccc(C(=O)Nc2ccc(-c3nc4ccccc4s3)c(Cl)c2)cc1 was run?
The Potency was “inactive”.

With COc1ccc2nc(NC(=O)c3cccc(S(=O)(=O)N4CCOCC4)c3)sc2c1 as the compound, how does the Potency read?
Its Potency is 20.6 µM (active).

With O=C(Nc1ccccc1C(=O)O)c1ccc(NC(=O)C2CCCCC2)cc1 as the compound, how does the Potency read?
Its Potency is 11.6 µM (active).

For Cc1ccccc1C(=O)Nc1cccc(C(=O)Nc2ccccc2C(=O)O)c1, which Potency is on record?
The Potency was 32.6 µM (active).

Which Potency does the source give for COc1ccc(Br)cc1C(=O)Nc1ccc(C(=O)O)cc1 here?
The Potency was “inactive”.

With Nc1ccc(C(=O)Nc2ccccc2C(=O)O)cc1 as the compound, how does the Potency read?
Its Potency is 7.3 µM (active).

With Cc1ccc(C(=O)Nc2cccc(C(=O)O)c2)cc1S(=O)(=O)N1CCOCC1 as the compound, how does the Potency read?
The Potency was 0.291 µM (active).

Nc1cccc(-c2nc3ccc(N)cc3s2)c1 was tested. Which Potency did it give?
Its Potency is 0.366 µM (active).

With Nc1ccc2nc(-c3ccccc3)sc2c1 as the compound, how does the Potency read?
Its Potency is 0.163 µM (active).

For COc1ccc(-c2nc3ccccc3s2)cc1O, which Potency is on record?
Its Potency is 0.146 µM (active).

CCOC(=O)N1CCN(CC(=O)Nc2nc3ccc(OC)cc3s2)CC1 was tested. Which Potency did it give?
Its Potency is “inactive”.

COc1ccc2nc(NC(=O)CCc3nc(-c4ccccc4F)no3)sc2c1 was tested. Which Potency did it give?
The Potency was “inactive”.

With Cc1ccc2sc(-c3ccc(N)cc3)nc2c1 as the compound, how does the Potency read?
The Potency was 0.183 µM (active).

For Cc1ccc(C(=O)O/N=C(\N)c2ccccn2)c(Cl)c1, which Potency is on record?
The Potency was 0.0146 µM (active).

With CC(=O)Oc1ccc(C(=O)Nc2ccccc2C(=O)Nc2cccc(C(=O)O)c2)cc1 as the compound, how does the Potency read?
The Potency was 6.51 µM (active).

For O=C(O)c1cccc(NC(=O)c2ccc(Cl)c(S(=O)(=O)N3CCCCCC3)c2)c1, which Potency is on record?
The Potency was 0.058 µM (active).

Which Potency does the source give for O=C(Nc1ccccc1C(=O)O)c1ccccc1 here?
The Potency was 32.6 µM (active).

How did the Potency turn out when O=C(O)c1ccc(NC(=O)c2cc(S(=O)(=O)N3CCCCC3)c(Cl)cc2Cl)cc1 was run?
The Potency was “inactive”.

How did the Potency turn out when O=C(O)c1cccc(NC(=O)c2ccc(S(=O)(=O)c3ccccc3)cc2)c1 was run?
Its Potency is 5.8 µM (active).

For O=C(Nc1ccccc1C(=O)O)c1cc(S(=O)(=O)Nc2ccccc2)ccc1Cl, which Potency is on record?
Its Potency is “inactive”.

For CCc1noc(C)c1C(=O)Nc1nc2ccc(OC)cc2s1, which Potency is on record?
Its Potency is 13 µM (active).

For COc1ccc(C(=O)Nc2nc3ccc(OC)cc3s2)cc1, which Potency is on record?
Its Potency is 1.83 µM (active).

Which Potency does the source give for COc1ccc(-c2cccc(C(=O)Nc3cccc(C(=O)O)c3)c2)cc1 here?
The Potency was 4.61 µM (active).

Reference: PubChem BioAssay AID602357 (National Center for Advancing Translational Sciences (NCATS), 2012)
